Laboratory results from PubChem BioAssay AID602393 (Broad Institute, 2012).
Hit rate of the full screen: of about 350,000 compounds, about 7,000 (2%) were called active. Cut-off read from the data, not from the text of the source: active = activation above about 40%; inconclusive = no clear call, values can overlap the other calls; inactive = below that. What follows is part of a selection rich in actives, with near analogues and random picks from the rest.

Test: Bmi1 luciferase reporter increase in mESCs, primary screen, esBAF inhibitor project, mouse ES cells, Bmi1 luciferase knock-in, single point (AID 602393);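 note: 0% = median of the plate's neutral control wells and 100% = double that signal; a rise in the Bmi1 reporter signal indicates esBAF inhibition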
Conditions: 24 h, at 12.5 µM, stronger effect = higher value, 100% = twice the neutral-well signal

Row | Structure (SMILES) | reporter increase
1 | O=C(c1ccccc1)N1CC[C@H]2[C@H](CO)Nc3ccc(-c4ccc(F)cc4)cc3[C@H]21 | -5.91% (inactive)
2 | c1ccc(CCN2CN=C(Nc3nc4ccccc4o3)NC2)cc1 | 45.9% (active)
3 | CCOc1ccc(/C=C(/C#N)c2nnc(N3CCOCC3)n2-c2ccccc2)cc1OC | 2.69% (inactive)
4 | O=C(O)C1CC=CCC1C(=O)NCCc1ccccc1 (centres undefined) | -11% (inactive)
5 | COCn1c(COc2ccccc2)nc2ccccc21 | 80.5% (active)
6 | CO[C@H]1CN(C)C(=O)c2cc(NC(=O)NC(C)C)ccc2OC[C@H](C)N(C(=O)CN(C)C)C[C@H]1C | -0.455% (inactive)
7 | COc1cc(C(=O)NCC2(c3ccccc3)CCCC2)ccc1OC(C)C | -10.2% (inactive)
8 | COCCCNC(=O)c1ccc(-c2c(C)noc2C)c2ccoc12 | 78.5% (active)
9 | CC(=O)Nc1ccc2c(c1)C(=O)N(C)[C@@H]1CC[C@H](CC(=O)NCc3ccccc3)O[C@H]1CO2 | -6.55% (inactive)
10 | CCC(=O)N(C)C[C@H]1Oc2cc(C#CC3CC3)ccc2S(=O)(=O)N([C@@H](C)CO)C[C@@H]1C | -1.51% (inactive)
11 | CCC(=O)N1C[C@@H](C)[C@@H](OC)CN(C)C(=O)c2ccc(NC(=O)Nc3ccccc3)cc2OC[C@H]1C | 0.261% (inactive)
12 | O=C(Nc1cccc2ccccc12)c1onc2c1CCCC2 | 68.2% (active)
13 | COc1ccc(-n2nc(C(=O)NCC(=O)N3CCCCCC3)c3ccccc3c2=O)cc1Cl | 47.6% (active)
14 | CCCC(=O)Nc1ccc2c(c1)C(=O)N(C)C[C@@H](OC)[C@@H](C)CN(C(=O)CC)[C@H](C)CO2 | -1.94% (inactive)
15 | CCOc1ncccc1C(=O)OCC(=O)c1c[nH]c2ccccc12 | 5.19% (inactive)
16 | COc1cc(NC(=O)COC(=O)c2ccc([N+](=O)[O-])s2)cc(OC)c1OC | -3.17% (inactive)
17 | COc1cccc(C(=O)Nc2ccc3nc4n(c(=O)c3c2)CCCCC4)c1 | 38.2% (inactive)
18 | Cc1ccc(S/C(=N\S(=O)(=O)c2ccc(Cl)cc2)c2ccccc2)cc1 | -7.08% (inactive)
19 | O=C(c1cc(-c2cccs2)on1)N1CCCCC1 | -2.46% (inactive)
20 | COc1ccc(N=Cc2c(O)[nH]c3ccccc23)cc1OC | 73.5% (active)
21 | C[C@H](NC(=O)C[C@@H]1C[C@@H]2c3cc(NC(=O)Nc4ccc(C(F)(F)F)cc4)ccc3O[C@@H]2[C@H](CO)O1)c1ccccc1 | -3.56% (inactive)
22 | CN(C)CC(=O)N[C@@H]1CC[C@H](CC(=O)NCc2ccc(Cl)cc2)O[C@H]1CO | 2.07% (inactive)
23 | COc1ccc(CNC(=O)c2ccc(Br)s2)cc1OC | -1.1% (inactive)
24 | COc1ccc(-c2nnc(NC(=O)CS(=O)(=O)c3ccc(Cl)cc3)o2)c(OC)c1 | -8.93% (inactive)
25 | COc1ccc(C(=O)NC2CC(C)(C)NC(C)(C)C2)cc1OC | 0.227% (inactive)
26 | CO[C@H]1CN(C)C(=O)c2ccc(NC(=O)c3cnccn3)cc2OC[C@@H](C)N(C(C)=O)C[C@H]1C | -1.77% (inactive)
27 | C[C@@H]1CCCCO[C@H](CN(C)C)[C@H](C)CN([C@@H](C)CO)C(=O)c2cc(NS(=O)(=O)c3ccccc3)ccc2O1 | -0.305% (inactive)

Row | Structure (SMILES) | reporter increase
28 | Cc1noc(C)c1NC(=O)Nc1ccc2c(c1)C(=O)N([C@@H](C)CO)C[C@H](C)[C@@H](CN(C)Cc1ccncc1)OCCCC[C@@H](C)O2 | -7.33% (inactive)
29 | CCOC(=O)c1c(C)nc(-c2ccccc2)nc1NC(=O)C(C)C | 42.3% (active)
30 | C[C@@H]1CCCCO[C@@H](CN(C)C(=O)NC2CCCCC2)[C@H](C)CN([C@H](C)CO)C(=O)c2cc(NC(=O)c3ccccc3)ccc2O1 | 8.88% (inactive)
31 | C=CCn1c(SCc2ccccc2)nc2c1c(=O)[nH]c(=O)n2C | 8.86% (inactive)
32 | C[C@@H]1CN([C@@H](C)CO)C(=O)c2cccc(N(C)C)c2O[C@@H]1CN(C)S(=O)(=O)c1ccccc1 | 0.064% (inactive)
33 | CCOC(=O)Cc1csc(NC(=O)Nc2ccccc2)n1 | 47.4% (active)
34 | C[C@@H]1CCCCO[C@@H](CN(C)S(=O)(=O)c2ccc(F)cc2)[C@@H](C)CN([C@@H](C)CO)C(=O)c2cc(NC(=O)Nc3ccc(F)cc3)ccc2O1 | 3.89% (inactive)
35 | CC(C)c1nc2cc(C(=O)NC(C)c3cnn(C)c3)ccc2o1 (centres undefined) | 3.1% (inactive)
36 | COc1cccc(C(=O)NNC(=O)/C=C/c2ccccc2)c1 | -6.98% (inactive)
37 | O=C(C[C@@H]1C[C@@H]2c3cc(NS(=O)(=O)c4ccc(F)cc4)ccc3O[C@@H]2[C@H](CO)O1)N1CCCCC1 | -3.2% (inactive)
38 | CC(C)c1c(C(=O)N/N=C/c2ccc(-c3ccccc3)cc2)nnn1-c1nonc1N | -2.09% (inactive)
39 | C[C@H](CO)N1C[C@H](C)[C@H](CN(C)S(=O)(=O)c2ccccc2)Oc2ccc(NC(=O)Cn3cnnn3)cc2C1=O | 2.23% (inactive)
40 | CC(=O)Nc1cccc(NC(=O)c2ccc3c(c2)CCN3S(C)(=O)=O)c1 | 2.43% (inactive)
41 | CCNC(=O)C[C@@H]1CC[C@H](NC(=O)C2CCC2)[C@@H](CO)O1 | 4.25% (inactive)
42 | Oc1ccc(-c2cccc(-c3ccc(O)cc3)c2)cc1 | 57.6% (active)
43 | CN(C)S(=O)(=O)c1ccc2oc(SCC(=O)Nc3ccccc3F)nc2c1 | 56% (active)
44 | COCC#Cc1cnc2c(c1)C(=O)N([C@H](C)CO)C[C@H](C)[C@@H](CN(C)C(=O)Nc1cc(F)ccc1F)O2 | 6.3% (inactive)
45 | COCc1nc2ccccc2n1Cc1ccccc1Br | -3.15% (inactive)
46 | COc1ccccc1S(=O)(=O)N[C@@H]1CC[C@@H](CCNC(=O)C2CCCCC2)O[C@@H]1CO | -1.9% (inactive)
47 | CN(C)CC(=O)Nc1ccc2c(c1)[C@H]1C[C@H](CC(=O)NCc3ccc4c(c3)OCO4)O[C@@H](CO)[C@H]1O2 | 2.82% (inactive)
48 | CN(c1cccc(NC(=O)c2ccc(CN3CCc4ccccc4C3)cc2)c1)S(C)(=O)=O | -0.323% (inactive)
49 | COc1ccc(-n2nc(C(=O)NCC(=O)N3CCN(c4ccccc4OC)CC3)c3ccccc3c2=O)c(OC)c1 | 30.3% (inactive)
50 | COc1cc2ccccc2cc1C(=O)Nc1ccc(S(=O)(=O)Nc2cc(C)on2)cc1 | 5.76% (inactive)
51 | O=C(C[C@@H]1C=C[C@@H](NC(=O)c2cccnc2)[C@H](CO)O1)NCCN1CCCCC1 | -3.44% (inactive)
52 | Cc1ccc(C(=O)NC(=S)Nc2ccccc2C)cc1 | 69.2% (active)
53 | C/C(=N\c1nc2ccccc2n1C)c1cc(Cl)ccc1O | -2.25% (inactive)
54 | COc1cc(C=O)c(Br)cc1OCC(=O)NCc1ccccc1 | 0.717% (inactive)

Row | Structure (SMILES) | reporter increase
55 | CCCNC(=O)N(C)C[C@H]1Oc2cc(C3=CCCCC3)ccc2S(=O)(=O)N([C@H](C)CO)C[C@H]1C | -6.45% (inactive)
56 | CO[C@@H]1CN(C)C(=O)c2cc(NC(=O)C3CCC3)ccc2OC[C@H](C)N(C(=O)CN(C)C)C[C@@H]1C | -3.99% (inactive)
57 | O=C(NCCc1ccccc1)c1cccc(NC(=O)c2ccccc2)c1 | 42.6% (active)
58 | COc1ccc(NC(=O)N(C)C[C@@H]2Oc3c(NC(=O)C4CCOCC4)cccc3C(=O)N([C@H](C)CO)C[C@@H]2C)cc1 | 1.63% (inactive)
59 | Cc1cccc(C(=O)N[C@H](C(=O)NCc2cccs2)C(C)C)c1 | -4.58% (inactive)
60 | CNC(=O)C[C@H]1CC[C@@H]2[C@@H](COc3ccc(NC(=O)c4ccc(F)c(F)c4)cc3C(=O)N2C)O1 | 0.615% (inactive)
61 | CCCNC(=O)N1C[C@@H](C)[C@@H](OC)CN(C)C(=O)c2ccc(NC(=O)CCC)cc2OC[C@H]1C | -1.55% (inactive)
62 | Cc1ccc(NC(=O)NC2CCCCC2)cc1S(=O)(=O)N1CCOCC1 | -1.63% (inactive)
63 | O=C(CN1CCCSc2ccccc21)N1CCN(S(=O)(=O)c2ccccc2)CC1 | 3.15% (inactive)
64 | Cn1cccc1C(=O)N1CCc2ccccc2C1 | 28.8% (inactive)
65 | C[C@@H]1CN([C@H](C)CO)C(=O)c2cc(C#CC3(O)CCCC3)cnc2O[C@H]1CN(C)Cc1ccncc1 | -2.58% (inactive)
66 | CCc1c(C)sc(NC(=O)c2cccs2)c1C(N)=O | 57.1% (active)
67 | CC(C)NC(=O)N(C)C[C@@H]1Oc2ncc(C#CC3CC3)cc2C(=O)N([C@@H](C)CO)C[C@H]1C | 5.43% (inactive)
68 | COc1cc2[nH]c(O)c(C=O)c2cc1OC | 3.41% (inactive)
69 | COc1ccc2oc(N)c(C=O)c(=O)c2c1 | -2.61% (inactive)
70 | Cc1noc(C)c1S(=O)(=O)Nc1ccc2c(c1)C(=O)N([C@H](C)CO)C[C@H](C)[C@H](CN(C)S(=O)(=O)c1cn(C)cn1)OCCCC[C@@H](C)O2 | -2.07% (inactive)
71 | Cc1ccc(NC(=O)C2CC(=O)N(c3ccc4c(c3)OCCO4)C2)cc1S(=O)(=O)N1CCCCCC1 (centres undefined) | 1.1% (inactive)
72 | COc1ccc(C(=O)CCc2ccccc2O)c(OC)c1 | 92.4% (active)
73 | CCC(=O)Nc1ccc(C(=O)Nc2cc(C)on2)cc1 | 15.4% (inactive)
74 | O=[N+]([O-])c1cc2ccccc2nc1-c1ccccc1 | -3.44% (inactive)
75 | COc1ccc(C=C(C#N)C#N)c(CSc2ccccn2)c1 | -8.92% (inactive)
76 | CCCNC(=O)N1[C@H](CO)[C@H]2c3ccccc3N(C(=O)Nc3cccc(Cl)c3)C[C@H]21 | -0.3% (inactive)
77 | Cc1ccc(/C=N/NC(=O)c2sccc2OCc2ccc(F)cc2)cc1 | 53.7% (active)
78 | CCOc1ccc(C(=O)Nc2c3c(nn2-c2ccccc2)CS(=O)(=O)C3)cc1 | -0.973% (inactive)
79 | O=C(CN1CCSCC1)N/N=C/c1ccc(F)cc1 | 5% (inactive)
